Screening results: PubChem, National Center for Advancing Translational Sciences (NCATS)
In the library only some 0.9% were active in any assay of this set; here they are far more common.
RXFP1 ag – RXFP1 (human) receptor agonism. HEK293T-RXFP1 cAMP TR-FRET, 30 min; response scale: percent of porcine relaxin response, buffer zero. Potency, µM (titrated, usually from 57.5 µM), most hits filed as activators. hit rate 0.3% among 370,000. AID 2676; active means well fitted activation curve with a large enough effect; inconclusive means small, poorly fitted or top-dose-only effect; further: nearly all actives have a fitted effect of over 60% in size
Target sequence (Q9HBX9 whole entry, looked up): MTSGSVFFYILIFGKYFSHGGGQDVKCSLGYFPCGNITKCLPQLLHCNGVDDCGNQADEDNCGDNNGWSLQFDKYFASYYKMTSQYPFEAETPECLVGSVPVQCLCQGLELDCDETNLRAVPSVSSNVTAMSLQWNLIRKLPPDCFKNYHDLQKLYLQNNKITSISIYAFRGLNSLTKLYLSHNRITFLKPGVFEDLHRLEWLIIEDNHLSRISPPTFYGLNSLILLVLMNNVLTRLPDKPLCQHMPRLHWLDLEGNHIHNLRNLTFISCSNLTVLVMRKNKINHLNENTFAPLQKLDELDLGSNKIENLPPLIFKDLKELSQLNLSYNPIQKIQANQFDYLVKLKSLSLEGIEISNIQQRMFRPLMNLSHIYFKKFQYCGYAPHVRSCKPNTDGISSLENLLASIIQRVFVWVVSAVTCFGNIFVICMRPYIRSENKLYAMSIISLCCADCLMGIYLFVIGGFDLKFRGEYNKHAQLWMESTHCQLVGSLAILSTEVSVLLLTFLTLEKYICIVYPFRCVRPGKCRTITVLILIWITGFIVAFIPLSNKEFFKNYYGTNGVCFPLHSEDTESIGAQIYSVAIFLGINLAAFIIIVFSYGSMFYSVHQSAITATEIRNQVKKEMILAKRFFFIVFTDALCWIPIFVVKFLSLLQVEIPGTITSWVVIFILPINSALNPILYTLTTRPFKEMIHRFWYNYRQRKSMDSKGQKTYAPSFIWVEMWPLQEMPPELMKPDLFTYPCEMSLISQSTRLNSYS
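Agonist response is measured as cAMP accumulation in an RXFP1-transfected HEK293T line under PDE4 inhibition. Values are scaled between buffer-only and 29 nM porcine relaxin, and EC50s come from standard Hill equation fits.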
gsp antag – antagonists of gsp mutant (McCune-Albright syndrome); Potency, µM (titrated, usually from 76.9 µM), most hits filed as inhibitors; hit rate 0.4% among 340,000; gsp-mutant cells, cAMP HTRF, 30 min; calls by dose curve; cell line not stated here;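 further: intracellular cAMP measured with PDE inhibitor Ro 20-1724 present during compound exposure; nearly all actives have a fitted effect of over 65% in size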
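G418-selected cells were plated in DMEM/10% FBS for 16-24 h at 37C, then treated with compounds plus the PDE inhibitor […] (300 uM solution added) for 30 min at 37C. Intracellular cAMP was measured by HTRF after 30 min lysis at room temperature.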
gsp agonist – agonists of gsp mutant (McCune-Albright syndrome) | gsp mutant cells, cAMP HTRF, 30 min | hit rate 0.13% among 340,000 | Potency, µM (highest dose often 76.9 µM), hits mostly activators; active means well fitted activation curve with a large enough effect; inconclusive means small, poorly fitted or top-dose-only effect, or another doubt; inactive means no such curve, though single readings can be large or run the other way; cell line not stated here;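 further: phosphodiesterase inhibitor Ro 20-1724 added with compounds to block cAMP breakdown; nearly all actives have a fitted effect of over 60% in size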
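Cells in DMEM/10% FBS with G418 were pretreated with compounds in DMSO plus […] (300 uM stock) for 30 min at 37C. cAMP was measured by HTRF (cAMP-d2 plus anti-cAMP antibody-K) after 30 min at room temperature.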
RXFP1 antagonist – antagonists of human relaxin receptor RXFP1; Q9HBX9; HEK293-RXFP1, relaxin-stimulated cAMP HTRF, 30 min; hits give low values; activity change, negative = inhibition, % at 57.5 µM; hit rate 0.59% among 350,000; AID 1259400;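 active means activity change of -60% or lower, but not beyond a set lower limit; inconclusive means change between -60% and -40%, or beyond the set limit; inactive means change above -40%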
Of the large screens only hits and unclear results are named; the others gave an inactive call; ! = not active in a repeat.

Cc1ccc2nc(N/C(=N/S(=O)(=O)c3ccc(F)cc3)c3ccccc3)sc2c1	gsp antag 25.1µM
O=C(Nc1cc(S(=O)(=O)N2CCOCC2)ccc1O)c1ccc(S(=O)(=O)N2CCCCC2)cc1	gsp antag 8.9µM (no result: RXFP1 ag)
O=C1C2CCCN2C(c2ccc(Br)cc2)N1c1ccc(F)cc1 (stereo unspecified)	gsp antag 50.1µM (no result: RXFP1 antagonist)
CCC(=O)N1N=C(c2ccc(NS(=O)(=O)c3ccccc3)cc2)CC1c1ccco1 (stereo unspecified)	gsp antag 32µM (no result: RXFP1 ag)
Cc1ccc2nc(N/C(=N/S(=O)(=O)c3ccc(F)cc3F)c3ccccc3)sc2c1	none
CC(=O)Nc1scc(-c2ccccc2)[n+]1-c1ccc(C)cc1	gsp antag 50.1µM
Cc1ccc(OCC(=O)Nc2ccc3nc(Nc4cccc(Cl)c4)cc(C)c3c2)cc1	RXFP1 ag 14µM (no result: gsp antag, gsp agonist)
Cc1cccc(CNC(=O)c2oc3c(c2C)-c2nn(Cc4ccccc4Cl)cc2CC3)c1	RXFP1 antagonist -66 (no result: gsp antag, gsp agonist)
COc1cc(/C=N/N2CCN(c3ccc(Cl)cc3)CC2)cc(OC)c1OC(C)=O	gsp agonist inconclusive
Cc1ccc(C)c(N2CCN(C(=O)CCS(=O)(=O)c3ccc4c(c3)NC(=O)CO4)CC2)c1	gsp antag 50µM
CC(=O)Nc1ccc(NC(=O)c2nc(S(=O)(=O)Cc3ccccc3)ncc2Cl)cc1	RXFP1 antagonist inconclusive
CC(=O)c1cc(Cl)ccc1OCc1cccc(S(=O)(=O)N2CCOCC2)c1	gsp antag 35µM
CCSc1nnc(-c2ccccc2SC)o1	RXFP1 ag 22.4µM, gsp agonist inconclusive
O=C(Cn1c(=O)oc2ccccc21)NCc1cccc(Cl)c1	none (no result: gsp antag, gsp agonist)
Cc1ccc(N=Cc2cc(Cc3ccccc3Cl)cc([N+](=O)[O-])c2O)c(O)c1	RXFP1 antagonist -96
COc1ccc(C(=O)/C=C/C(=O)N(CC(=O)NC2CCCCC2)Cc2ccccc2)c(O)c1	RXFP1 antagonist -64
CCN1CCOC(=O)C1CC(=O)Nc1cccc(OC)c1 (stereo unspecified)	none (no result: gsp antag, gsp agonist)
CCC1CN(C(=O)N2CCC(C(=O)NCCCc3ccccc3)CC2)c2cc(C)ccc2O1 (stereo unspecified)	RXFP1 antagonist -69.5 (no result: gsp antag, gsp agonist)
CCn1c(/C=N/c2nc3ccccc3n2C)nc2ccccc21	none
COc1ccnc2c1CCCCC2S(=O)c1nc2ccccc2[nH]1 (stereo unspecified)	none (no result: RXFP1 ag, gsp antag, gsp agonist)
Cc1ccc(NC(=O)C(C)Sc2nc(=O)cc(N)n2-c2cccc(C)c2)cc1 (stereo unspecified)	none (no result: gsp antag, gsp agonist)
CCOC(=O)c1ccc(CN(Cc2ccccc2C)S(=O)(=O)c2ccc(F)c(C(=O)Nc3cccc(OC)c3)c2)cc1	none (no result: gsp antag, gsp agonist)
CSc1nnc(NC(=O)c2nc(S(=O)(=O)Cc3cccc(C)c3)ncc2Cl)s1	gsp antag 40µM, RXFP1 antagonist -73
COc1ccc(N(C(=O)Cn2nnc3ccccc32)C(C(=O)NCc2ccccc2)c2ccc(F)cc2)cc1 (stereo unspecified)	none (no result: gsp antag, gsp agonist)
COc1ccc(CCC(=O)NCCc2csc(-c3cccc(C)c3)n2)cc1	RXFP1 antagonist -73 (no result: gsp antag, gsp agonist)
O=C(Nc1ccc(N2CCOCC2)c(Cl)c1)c1ccc(Cl)cc1	RXFP1 antagonist -83
Cc1ccc(NC(=O)CSc2nc3ncccc3[nH]2)cc1F	none (no result: gsp antag, gsp agonist)
CSC1=NSC2=NC(=O)/C(=C\c3ccc(OC(=O)c4ccco4)cc3)C(=N)N12	gsp antag inconclusive, RXFP1 antagonist inconclusive
COc1cc(/C=N/NC(=O)c2ccccn2)ccc1OC(=O)c1ccccc1Br	gsp antag inconclusive, RXFP1 antagonist -97
COCCCNCCOCCOc1ccc(Cl)cc1C(C)(C)C	RXFP1 antagonist -64
CCOC(=O)c1c(C)[nH]c(-c2csc(C)n2)c1C	RXFP1 antagonist -67
O=C1N=c2ccccc2=C1c1sc(Nc2ccc(O)cc2)nc1O	RXFP1 antagonist -80.8
Cc1ccc(CNC(=O)c2ccc3c(=O)n(CCCN4CCCC4=O)c(=S)[nH]c3c2)cc1	gsp agonist inconclusive
Cc1c(C(=O)N2CCC(C)CC2)c(S(=O)(=O)N2CCN(c3cccc(Cl)c3)CC2)c(C)n1C	none (no result: gsp antag, gsp agonist)
O=C1N=c2ccccc2=C1c1sc(Nc2cccc(O)c2)nc1O	gsp antag inconclusive
CCCCCS(=O)(=O)c1oc(-c2cccs2)nc1S(=O)(=O)c1ccc(C)cc1	none (no result: gsp antag, gsp agonist)
Cc1c(Cl)cccc1NC(=O)CSc1ncc2c(n1)-c1ccccc1N(C)S2(=O)=O	none (no result: gsp antag, gsp agonist)
CCn1c(=O)cc(OCC(=O)NCc2ccccc2Cl)c2ccccc21	none (no result: gsp antag, gsp agonist, RXFP1 antagonist)
O=C(NOCC1CC1)c1ccc(F)c(F)c1Nc1ccc(I)cc1Cl	none (no result: RXFP1 ag, gsp antag, gsp agonist)
CN(C(=O)c1cc(S(=O)(=O)N2CCc3ccccc32)cn1C)C1CCCCC1	RXFP1 antagonist -103
O=C(O)CCCCCN1C(=O)/C(=C\c2cn(-c3ccccc3)nc2-c2cccs2)SC1=S	gsp antag 35µM
CSc1ncc(Cl)c(C(=O)Nc2nnc(SC/C=C/c3ccccc3)s2)n1	gsp antag 35µM, gsp agonist inconclusive
Cn1c(CCCOc2ccc(Cl)cc2Cl)nnc1SCC(=O)Nc1cccc(F)c1	none
O=C(NC(=S)Nc1ccc2oc(-c3ccncc3)nc2c1)c1ccccc1F	gsp antag 32µM
CCC(C)S(=O)(=O)c1oc(-c2ccc(F)cc2)nc1S(=O)(=O)c1ccc(F)cc1 (stereo unspecified)	RXFP1 antagonist inconclusive (no result: gsp antag, gsp agonist)
Cc1ccc(C2=NN(C(=O)CCCC(=O)O)C(c3ccco3)C2)cc1 (stereo unspecified)	none
CCOC(=O)c1ccc(NC(=O)Nc2ccc3snnc3c2)cc1	none (no result: gsp antag, gsp agonist, RXFP1 antagonist)
COc1ccc(CCC(=O)NCCc2csc(-c3cccc(F)c3)n2)cc1	none (no result: gsp antag, gsp agonist)
CCS(=O)(=O)c1ncc(Cl)c(C(=O)Nc2ccc(C)cc2)n1	gsp antag inconclusive, RXFP1 antagonist -78
CCC(=O)OCCNc1cc(SCCC(=O)OC)c2nonc2c1[N+](=O)[O-]	gsp agonist inconclusive
O=C(OCC(COC(=O)c1cccnc1)(COC(=O)c1cccnc1)COC(=O)c1cccnc1)c1cccnc1	none (no result: RXFP1 ag, gsp antag, gsp agonist)
CCc1ccc(-n2cnc3cc(C(=O)NCc4ccc(C)cc4)ccc32)cc1	none (no result: gsp antag, gsp agonist)
CCCn1c(/C=C/c2ccccc2)nc2ccccc21	gsp antag inconclusive, RXFP1 antagonist -86!
O=C(Cn1c(=O)nc(-c2ccccc2)c2ccccc21)NCc1ccc(F)cc1	none (no result: gsp antag, gsp agonist)
COC(=O)c1ccccc1NC(=O)Cn1cnc2sc(C)c(S(=O)(=O)N3CCC(C)CC3)c2c1=O	none (no result: gsp antag, gsp agonist)
CCN(CC)CCCNC(=S)N1CCN(c2nc(-c3ccc(F)cc3)cs2)CC1	RXFP1 antagonist -74
CN1CCc2c(sc(NC(=O)CS(=O)(=O)c3ccccc3)c2C(N)=O)C1	gsp antag inconclusive, RXFP1 antagonist -62.7
CCOc1cc(/C=C2\CN(C)C/C(=C\c3ccc(O)c(OCC)c3)C2=O)ccc1O	none
Cc1cccc(S(=O)(=O)C(C#N)c2nc3ccccc3nc2N2CC(C)OC(C)C2)c1 (stereo unspecified)	none
O=C1/C(=C2\C(=O)N(Cc3ccc(F)cc3)c3ccccc32)SC(=S)N1CCS(=O)(=O)O	RXFP1 antagonist -72
Cc1oc2cc(Br)c(O)c(Br)c2c1-c1ccccc1	RXFP1 antagonist -101
